Assay outcomes deposited in PubChem by National Center for Advancing Translational Sciences (NCATS).
D3 ag: activates the human D3 dopamine receptor; D3R DiscoveRx beta-arrestin cells, luminescence, 90 min; max activation, %; AID 652048; P35462; hit rate 0.58% among 410,000; in the data active means max activation above about 30%; further: 0% is about no effect
Target sequence (P35462 whole entry, looked up): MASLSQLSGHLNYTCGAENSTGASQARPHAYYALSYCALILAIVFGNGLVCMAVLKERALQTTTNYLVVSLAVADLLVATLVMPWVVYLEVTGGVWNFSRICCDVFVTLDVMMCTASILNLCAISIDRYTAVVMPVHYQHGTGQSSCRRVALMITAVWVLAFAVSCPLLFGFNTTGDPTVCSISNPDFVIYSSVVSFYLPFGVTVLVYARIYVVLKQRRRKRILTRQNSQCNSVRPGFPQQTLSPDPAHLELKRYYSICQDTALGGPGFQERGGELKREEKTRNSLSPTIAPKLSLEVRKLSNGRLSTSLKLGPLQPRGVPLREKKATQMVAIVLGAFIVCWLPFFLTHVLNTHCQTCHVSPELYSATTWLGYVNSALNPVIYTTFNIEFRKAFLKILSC
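Agonist-mode cell screen: cells plated at 1500/well and incubated overnight at 37 °C, then exposed to library compounds for 90 min at 37 °C. Detection reagent was added for 30–60 min at room temperature, and luminescence was read.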
D1 potentiator: enhances dopamine response at the human D1 receptor. P21728. HEK293 TREx D1 cells, calcium flux, dopamine EC20 potentiation. hit rate 0.036% among 360,000. potentiation, % at 10 µM; in the data active means potentiation above about 30%; further: 0% is about no effect
D1 antag: human D1 dopamine receptor antagonism. HEK293 TREx D1 cells, calcium flux, dopamine EC80; hits give low values. hit rate 3.2% among 360,000. activity change, negative = inhibition, % at 10 µM; in the data active means activity change below about -30%; further: on the % scale 0 is the no-effect control and ±100 the full control effect
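Tetracycline-induced HEK293 T-REx cells with force-coupled D1 receptor were loaded with a no-wash calcium dye. Compound was added after a 10 s baseline and read kinetically for 180 s; EC80 dopamine was then added and calcium flux followed another 180 s.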
ERG-DNA inh: ERG Ets/DNA interaction inhibition; P11308; fluorescence polarization, His-ERG Ets domain / labelled DNA; Potency, µM (titrated, usually from 76.9 µM), inactives show top-dose FP activity, negative = inhibition, most hits filed as inhibitors; hit rate 0.028% among 370,000; AID 624246; active means well fitted inhibition curve with a large enough effect in the polarisation, with a control signal flat; inconclusive means small, poorly fitted or top-dose-only effect, or effect the other way, or a change in a side signal; inactive means no such curve, though single readings can be large or run the other way; the % refers to the polarisation;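 further: polarization taken with two DNA probes labelled with fluorescein and Texas red; potency means the concentration at half of the fitted maximal effect; % of control where 0% means no effect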
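His-tagged ERG Ets domain (1 uM in the protein solution; 300mM KCl, 50mM Tris-HCl, 1mM EDTA, 1mM DTT, pH 7.5) received compound, then a probe mix of 5 nM fluorescein-DNA and 100nM Texas-615-DNA. Fluorescence polarization was read for both dyes.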
D1 agonist: agonists of human D1 dopamine receptor | activation, % at 2 µM | AID 504660 | HEK293 T-REx D1 cells, calcium flux, agonist mode | hit rate 1% among 360,000; in the data active means activation above about 30%; further: 0% is about no effect
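Inducible HEK293 T-REx D1 cells, force-coupled to calcium signalling, were plated at 4000 cells/well with tetracycline and held overnight at 30 C. After no-wash calcium dye loading, compound-evoked calcium rise over 180 s flagged agonists.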
DRD3 antagonist: antagonists of human D3 dopamine receptor; P35462; D3R cells, DiscoveRx beta-arrestin luminescence, antagonist mode; hits give low values; max response, negative = inhibition, %; hit rate 2.5% among 360,000; in the data active means max response below about -50%; inconclusive means no clear call, values can overlap the other calls; further: on the % scale 0 is the no-effect control and ±100 the full control effect
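Cells expressing the human receptor were seeded at 1500 cells/well, incubated overnight at 37 degrees C in 5% CO2, then exposed to library compounds with dopamine controls for 90 minutes at 37 degrees C before luminescent detection.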
Starred values were filed as active, the others as inactive; ? = inconclusive; . = no result given. Only some compounds are listed: those with a hit (about 6.1% of all), similar ones and a draw of the others.

SMILES	D3 ag	D1 potentiator	D1 antag	ERG-DNA inh	D1 agonist	DRD3 antagonist
Cc1cccn2cc(-c3cccc(S(=O)(=O)N4CCOCC4)c3)nc12	1.8	-3.9	3.9	-8.7%	0.6	-1.1
COc1ccc(Cc2nnc(SCc3nc4ccccc4c(=O)[nH]3)n2C)cc1	0.9	1.6	16.6	.	0.7	7.4
O=C(NC(c1ccc(Cl)cc1)c1cc(Cl)c2cccnc2c1O)c1cccnc1 (stereo not given)	2.4	-6.2	6.5	4.8%	12.9	-100.2*
COc1ccc(-c2cc(C(F)(F)F)nc(NCc3ccccc3)n2)cc1	-12.9	2.9	-0.4	-5.1%	30.9*	.
Cc1c(NC(=O)c2ccc3c(c2)OCO3)cccc1-c1nc2ccccc2s1	-7.2	-0.9	-7.1	.	3.4	-12.6
CC(=O)OC1C(OC(C)=O)C2C(C)CC3OC(=O)C(C)C3CC2(C)C1OC(C)=O (stereo not given)	-12.9	.	.	.	.	0.0
COc1ccccc1OCCOCCOc1ccc(C)cc1Br	-2.1	-1.1	-1.4	-11.9%	8.1	3.1
Clc1ccc(Cl)c(-c2ccc(/C=N/c3ncn[nH]3)o2)c1	32.1*	-2.2	2.6	-3.1%	0.6	11.9
COc1ccc(N2CCN(c3oc(/C=C/c4cc(OC)c(OC)c(OC)c4)nc3C#N)CC2)cc1	13.3	2.0	7.4	5.6%	-0.5	.
CCCCCn1c(=O)c2ccccc2n2c(CCl)nnc12	-2.7	6.3	-5.2	-1.1%	3.0	3.2
O=C(O)COc1ccccc1/C=N/NC(=O)c1cc(-c2ccc(F)cc2)nc2ccccc12	-7.8	-1.6	-16.9	-2.3%	3.1	0.0
CN(C(=O)COC(=O)C1CCN(S(=O)(=O)c2c(Cl)cccc2Cl)CC1)c1ccccc1	-6.6	-2.2	-31.9*	-1.2%	18.3	-3.3
CCOC(=O)N1CCN(C(=O)C2CCN(S(=O)(=O)c3ccc(OCC)cc3)CC2)CC1	-6.8	1.2	4.4	-7.9%	-1.1	-9.3
O=C1CCCc2nc(N3CCCCC3)sc21	8.2	3.8	-20.4	-1.2%	1.1	-58.7*
Fc1ccccc1CN1CCC(Cc2ccccc2)CC1	-15.7	-2.4	-4.2	4.0%	-3.4	-79.3*
COc1ccc(NC(=O)CCN2CCN(c3ccc(F)cc3)CC2)cc1	7.9	-6.8	1.3	14.3%	2.6	-97.9*
Nc1nc(CN2CCN(c3ccccc3)CC2)nc(Nc2ccc(Cl)cc2)n1	-4.8	-6.5	-40.1*	9.1%	0.5	2.2
O=C(Cn1c(=O)n(-c2ccccc2Cl)c(=O)c2sc3ccccc3c21)NC1CCCCC1	0.3	-0.4	-0.5	7.3%	39.3*	.
CCCn1ncc(OC)c(Cl)c1=O	7.2	-2.1	-59.4*	4.0%	-0.8	5.3
CCN1CCN(Cc2c(C)[nH]c3ccc(OC)cc3c2=O)CC1	3.4	-5.7	-3.1	-7.4%	2.5	-53.1*
CCOc1cc(NC(=S)NCCOC)c(OCC)cc1NC(=O)c1ccco1	12.1	0.8	-26.4	-15.4%	3.7	0.0
O=C(C1CCN(S(=O)(=O)c2cccc3cccnc23)CC1)N1CC=C(c2ccccc2)CC1	.	-1.5	-43.6*	.	0.8	.
CSc1ccc(Cn2c(C)c(C(=O)NCc3ccc(Cl)c(Cl)c3)sc2=O)cc1	0.2	.	.	.	.	6.8
Cc1ccc(S(=O)(=O)c2nnn3c2nc(NC(C)C)c2sccc23)cc1	-9.8	-6.8	-30.4*	0.7%	5.0	.
COC(=O)c1sccc1S(=O)(=O)N1CCCC(N(C)CCc2ccccn2)C1 (stereo not given)	3.3	-4.5	-34.7*	-4.2%	3.8	-1.9
SMILES	D3 ag	D1 potentiator	D1 antag	ERG-DNA inh	D1 agonist	DRD3 antagonist
O=C(COc1ccc(Cl)cc1Cl)N/N=C/c1ccc[nH]1	-2.2	-4.8	-8.3	-9.2%	1.1	-0.6
CCCCNC(=O)C(CC)(ONc1ccccc1C(F)(F)F)c1ccccc1OC (stereo not given)	-9.6	2.7	5.7	-7.8%	2.6	?
O=C(Nc1ccncc1)c1ccccc1-c1ccccc1	2.6	3.0	-3.1	9.5%	1.6	6.6
Cc1sc2ncn(CC(=O)NCCCN3CC(C)CC(C)C3)c(=O)c2c1S(=O)(=O)N1CC(C)CC(C)C1 (stereo not given)	-28.4	9.1	0.0	-0.2%	2.2	-90.4*
Clc1cccc(C2=NOC(c3nnc(-c4ccccc4)o3)C2)c1 (stereo not given)	-3.6	-7.3	-16.0	2.9%	5.0	-0.9
CCc1nn(CC(=O)Nc2c(C)cccc2C)c(=O)c2cc3sccc3n12	-2.1	-0.3	0.6	2.3%	-0.5	.
CN1CCN(Cc2c(O)ccc3cc(-c4ccccn4)c(=O)oc23)CC1	1.0	3.0	-31.5*	-9.8%	43.8*	6.0
COc1ccc(C(CNC(=O)c2cccc(S(=O)(=O)N3CCCC(C)C3)c2)N(C)C)cc1 (stereo not given)	-27.0	.	8.7	-3.0%	13.6	-65.0*
O=C1C2C3C=CC(CC3)C2C(=O)N1c1cccc(Br)c1 (stereo not given)	-14.2	-5.3	-37.2*	4.8%	4.0	-15.0
CCCCN1C(=N)N([C@@H](C)CN2CCC[C@H]2CN2C(N)=NC[C@H]2CC(C)C)C[C@H]1Cc1ccccc1	-8.9	.	.	-0.2%	.	-18.4
Cc1ccc(NC(=O)Nc2nnc(N(C)Cc3ccccc3)s2)c(C)c1	-18.7	-0.1	-40.7*	4.5%	4.1	.
COc1ccc2[nH]c3c(Cl)ncnc3c2c1	-1.5	-0.1	1.2	-4.8%	0.7	-6.7
COc1cccc(CNC(=O)CCC2CCCN(C(=O)c3cccc(Cl)c3)C2)c1 (stereo not given)	41.8*	-6.0	5.7	-1.1%	0.1	-1.0
CCN(c1ccccc1)S(=O)(=O)c1ccc(OCC(F)(F)F)c(NC(=O)c2ccc(=O)[nH]c2)c1	-18.4	.	.	1.0%	.	7.1
CCc1ccccc1NC(=O)c1cc2sc(Cl)cc2n1CC	-10.7	-4.0	-3.5	0.7%	2.3	.
Cc1ccc(NC(=O)c2sc(-n3nc(C)c(Cc4ccc(Cl)cc4)c3C)nc2C)cc1	-8.7	1.5	-4.2	3.5%	3.0	.
CS(=O)(=O)NCCCNc1ccc(Cl)cc1[N+](=O)[O-]	-2.5	-5.0	1.4	-0.8%	3.0	-50.5*
COc1ccc(-c2[nH]ncc2CN2CCC(C(=O)c3ccc(F)cc3)CC2)cc1	-16.3	-1.6	13.7	-0.2%	12.2	-90.2*
FC(F)Sc1ccc(NC(=S)NC2CCCC2)cc1	-6.9	-3.5	-34.2*	3.7%	29.7	-22.8
O=C(CN1C(=O)CCc2cc(S(=O)(=O)N3CCCCC3)ccc21)NCc1ccc(Cl)cc1	-17.0	0.7	-1.4	-6.8%	4.3	.
CCCCCC[C@@H](CCC)C(=O)O	2.3	.	.	.	.	.
CCOc1cccc2sc(N(CCCN(C)C)C(=O)Cc3ccccc3)nc12	-11.1	0.8	-1.2	-12.6%	36.8*	4.0
CN(C)c1cccc(C(=O)Nc2nc3ccccc3[nH]2)c1	-15.1	-11.1	-3.6	-4.9%	3.5	?
